The values below come from PubChem BioAssay (NCATS).

Active and inactive are the calls of the source. Calls come from the whole dose curve; as a rule, active = well fitted activation curve with a large enough effect; inconclusive = small, poorly fitted or top-dose-only effect; inactive = flat fitted curve, though single readings scatter.

A short description of this experiment: Confirmation and Secondary Assay for Modulators of Hemoglobin Beta Chain Splicing at IVS2 705 locus (AID 930). Particulars: HeLa EGFP-705 splicing reporter, GFP fluorescence, 48 h; series mostly up to 46.1 µM. An excerpt: NIH Chemical Genomics Center [NCGC] NIH Molecular Libraries Screening Centers Network [MLSCN] MLSCN Grant: 1 X01 MH080684-01 PI Name: Dr. Ryszard Kole NCGC Assay Overview: Modulation of Alternative Splicing as Therapy Abnormal splicing is associated with a number of diseases, including cancer and genetic diseases such as cystic fibrosis, muscular dystrophy and beta-thalassemia. Alteration of disease associated splicing patterns provides a promising target for treatment. […] Mutations in the second intron of the b-globin gene at positions 654 or 705 are clinically relevant and cause mis-splicing which results in an out of frame gene product. […] EGFP-705 HeLa Cells as screen system. HeLa cell lines were stably transfected with a construct in which the EGFP (enhanced green fluorescent protein) cDNA was interrupted by the second intron of the beta-globin gene (IVS2-705). The ISV2 intron contains mutations which cause mis-splicing of EGFP and premature termination of EGFP which results in a nonfluorescent protein product. […] Expression of the transgene was driven by the CMV promoter. We concluded that a low molecular weight compound, which restored correct splicing of intron 2 would also generate functional EGFP protein, resulting in a fluorescent signal. Thus, the HeLa cells that express the EGFP-705 construct can be used for validation of splice site specificity of compounds identified in primary screening of the ISV2 654 construct.
NCGC Assay Protocol Summary: Confirmatory Screening. Freshly thawed HeLa EGFP-705 cells were seeded in 5 ul of optimem media (Invitrogen) containing 2 % fetal calf serum (Hyclone) and 1x penicillin/streptomycin (Invitrogen) at a concentration of 500 cells per well in 1536-well plates. Cells were incubated overnight at 37C in 5% CO2. The next day, cells were treated with DMSO, 500 nM antisense ISV2 654 PNA control oligo, or library compound and allowed to grow at 37C in 5% CO2 for 2 days. The PNA oligo blocked the mutation site in the intron and allowed proper (wild type) splicing to occur, resulting in full length EGFP expression and also allowed for optimization of the assay parameters. Plates were read in the Acumen Explorer (TTP Labtech) using 488 nm laser excitation and 500-520 nm emission PMT filter in a 1 x 8 uM capture mode. Fluorescnet objects ranging in size from 5 to 250 uM were measured and the total peak GFP intensity for each well was used for data analysis. Keywords: Thalassemia, beta-thalassemia, beta-globin, EGFP, ISV2 654, ISV2 705, SSO, PNA, antisense, splicing, MLSMR, MLSCN, NIH Roadmap, qHTS, NCGC
As for `CCOC(=O)n1ccn(C)c1=S`, the call was inactive. Consider `O=C1OC(c2ccc(O)cc2)(c2ccc(O)cc2)c2ccccc21`, for which the compound was classed as inactive. Then `CN(C)CC/C=C1\c2ccccc2Sc2ccc(Cl)cc21`, with “inactive”; and `CC(=O)Nc1c(I)cc(I)c(C(=O)O)c1I`, with “inactive”; and `CO/N=C1\CN(c2nc3c(cc2F)c(=O)c(C(=O)O)cn3C2CC2)CC1CN` (stereo not given), with “inactive”. On to `COc1c(C)c2c(c(O)c1C/C=C(\C)CCC(=O)O)C(=O)OC2`, for which the compound was called inactive. Consider `CC/C(=C(/CC)c1ccc(O)cc1)c1ccc(O)cc1`, for which the compound was classed as inactive. As for `C1CCc2nnnn2CC1`, the result was inactive. `CCN(CC)CCOC(=O)C(c1ccccc1)C1CCCCC1` (stereo not given): the outcome was inactive. Then `O=c1ccc2ccccc2o1`, with “inactive”; and `CC(C)NC[C@@H](O)COc1cccc2ccccc12`, with “inactive”.

Regarding `COc1ccc(C2C(=O)c3ccccc3C2=O)cc1`, the compound was called inactive.

Turning to `CCCCOc1ccc(C(=O)CCN2CCCCC2)cc1`, the compound was classed as inactive. As for `CCCCOc1cc(C(=O)NCCN(CC)CC)c2ccccc2n1`, the entry is “inactive”; as for `OC(CCN1CCCCC1)(c1ccccc1)c1ccccc1`, “inactive”; as for `CCN1CCN(c2cc3c(cc2F)c(=O)c(C(=O)O)cn3C2CC2)CC1`, “inactive”. For `CC(C)(C)CC(C)(C)c1ccc(OCCOCC[N+](C)(C)Cc2ccccc2)cc1`, the compound was called inactive. Then `OCc1ccccc1O`, with “inactive”; and `CCN(CC)C(=O)N1CCN(C)CC1`, with “inactive”; and `Oc1ccc(O)cc1`, with “inactive”. Regarding `CCN(CCCc1ccccc1)CCCc1ccccc1`, the outcome was inactive. Take `NC(=NCCCCCCN=C(N)/N=C(\N)Nc1ccc(Cl)cc1)/N=C(\N)Nc1ccc(Cl)cc1`: the compound was classed as inactive.

Take `C[N+]1(CCCCC[N+]2(C)CCCC2)CCCC1`: the call was inactive. With `CNCCC=C1c2ccccc2CCc2ccccc21`, the compound was called inactive. `CC(=O)Oc1ccc(C(c2ccc(OC(C)=O)cc2)c2ccccn2)cc1`: the outcome was inactive. As for `CN1CCN(C(c2ccccc2)c2ccccc2)CC1`, the entry is “inactive”. As to `CCOc1ccc(Cc2nccc3cc(OCC)c(OCC)cc23)cc1OCC`, the compound was called inactive. As for `CCCC(=O)Nc1ccc(OCC(O)CNC(C)C)c(C(C)=O)c1` (stereo not given), the entry is “inactive”; as for `Cc1ccc(C(=O)C(C)CN2CCCCC2)cc1` (stereo not given), “inactive”. As for `CCOc1ccc2nc3cc(N)ccc3c(N)c2c1`, the result was inactive. Then `Cc1ccnc(NS(=O)(=O)c2ccc(N)cc2)n1`, with “inactive”. For the compound `COC1=CC(=O)C[C@@H](C)[C@]12Oc1c(Cl)c(OC)cc(OC)c1C2=O`, the outcome was inactive. As for `Oc1ccc(Cl)c2cccnc12`, the entry is “inactive”; as for `CCCCc1nc(Cl)c(CO)n1Cc1ccc(-c2ccccc2-c2nn[nH]n2)cc1`, “inactive”. For the compound `CC(=O)N(O)CCCCCNC(=O)CCC(=O)N(O)CCCCCNC(=O)CCC(=O)N(O)CCCCCN`, the compound was classed as inactive.

For `Cc1cc(=O)n(-c2ccccc2)n1C`, the call was inactive.

For `Nc1ccc(C(=O)O)cc1`, the outcome was inactive. Then `CN(C(=O)CN(CCO)CC(=O)N(C)C(C)(C)Cc1ccccc1)C(C)(C)Cc1ccccc1`, with “inactive”; and `COc1ccc(OC)c(C(O)CNC(=O)CN)c1` (stereo not given), with “inactive”. As for `CCCCOc1ccc(OCCCN2CCOCC2)cc1`, the compound was classed as inactive.
